Laboratory results published in PubChem BioAssay (NCATS).
Records with an inconclusive call do not appear. Active and inactive are the calls of the source. Calls come from the whole dose curve; as a rule, active = well fitted cell-killing curve with a large enough effect; inconclusive = small, poorly fitted or top-dose-only effect, or effect the other way; inactive = no such curve, though single readings can be large or run the other way.
Potency is the fitted concentration of half-maximal effect.

Assay: Quantitative High-Throughput drug screen in 47 multiple myeloma cell lines against the NCATS MIPE library collection: SKMM1_PLB cell viability assay (AID 1919863); note: nearly all actives have a fitted effect of over 35% in size; for viability: series mostly up to about 46 µM
Conditions: SKMM1 myeloma viability, CellTiter-Glo ATP, 48 h; viability: hits give low values
Description: PI: Beverly A. Mock Ph.D.
Laboratory of Cancer Biology and Genetics,
Center for Cancer Research, National Cancer Institute,
National Institute of Health, Bethesda, Maryland
Drug resistance and disease progression are common in multiple myeloma (MM) patients, underscoring the need for new therapeutic combinations. […] We hypothesized that effective combinations would reduce MYC expression and enhance p16 activity. […] These preclinical data identify potentially useful drug combinations for evaluation in drug-resistant MM and reveal potential mechanisms of combined drug sensitivity.
Described herein is the primary MIPE qHTS used to cherrypick compounds. Validated compounds were then further tested for potential synergistic activiy.
[1] Peat TJ, Gaikwad SM, Dubois W, Gyabaah-Kessie N, Zhang S, Gorjifard S, Phyo Z, Andres M, Hughitt VK, Simpson RM, Miller MA, Girvin AT, Taylor A, Williams D, D'Antonio N, Zhang Y, Rajagopalan A, Flietner E, Wilson K, Zhang X, Shinn P, Klumpp-Thomas C, McKnight C, Itkin Z, Chen L, Kazandijian D, Zhang J, Michalowski AM, Simmons JK, Keats J, Thomas CJ, Mock BA. Drug combinations identified by high-throughput screening promote cell cycle transition and upregulate Smad pathways in myeloma. Cancer Lett. 2023 Aug 1;568:216284. doi: 10.1016/j.canlet.2023.216284. Epub 2023 Jun 24. PMID: 37356470; PMCID: PMC10408729.
SEQUENCE No. (e.g., 1, 2, 3, etc.); […] (e.g., Cells, Incubation, Reagent, etc.); VALUE and DESCRIPTION.
1; Cells; 5 uL; white, solid bottom 1536-well Greiner assay plate.
2; Compounds; 23 nL; Kalypsis pin tool (Wako USA) equipped with a 1536-well pin head to transfer to the assay plates.
3; Incubation; 48 hours; 37C incubation.
4; Reagent;5uL; CellTiter Glo (Promega).
5; Detector; 425V; Luminescence; Viewlux PerkinElmer.
NOTES (numbers refer to Sequence numbers above)
1. The cell-based screening methods employed in this study were like those previously published. Briefly, the corresponding myeloma cell lines were screened in 1,536-well plates with 500 cells, 5-uL per well for inhibition of cell viability (assessed by measuring ATP levels with CellTiterGlo).
2. NCATS MIPE 4.0 library of approved and investigational drugs were added using the Kalypsis pin tool. Wells treated with DMSO only for 100% viability and media only for 0% viability were used as controls.
3. The assay plates were covered and incubated for 48 hours in a 37C, 5% CO2 incubator with controlled humidity.
4. After 48 hours, CellTilter-GloTM luminescent substrate mix (Promega) reagent was added to the assay plate and plates we incubated for 5 min at room temperature.
5. Signal was measured as median relative luminescence units on a ViewLux (PerkinElmer) multiplate reader.
[1] Heske CM, Davis MI, Baumgart JT, Wilson K, Gormally MV, Chen L, Zhang X, Ceribelli M, Duveau DY, Guha R, Ferrer M, Arnaldez FI, Ji J, Tran HL, Zhang Y, Mendoza A, Helman LJ, Thomas CJ. Matrix Screen Identifies Synergistic Combination of PARP Inhibitors and Nicotinamide Phosphoribosyltransferase (NAMPT) Inhibitors in Ewing Sarcoma. Clin Cancer Res. 2017 Dec 1;23(23):7301-7311. doi: 10.1158/1078-0432.CCR-17-1121. Epub 2017 Sep 12. PMID: 28899971; PMCID: PMC6636827.
For CC=C(C)C(=O)N[C@@H](c1ccccc1)[C@@H](O)C(=O)O[C@H]1C[C@@]2(O)[C@@H](OC(=O)c3ccccc3)[C@@H]3[C@]4(OC(C)=O)CO[C@@H]4C[C@H](O)[C@@]3(C)C(=O)[C@H](OC(C)=O)C(=C1C)C2(C)C, the viability was 60.8% (inactive).
With C[C@@H]1CC[C@@]2(OC1)O[C@H]1C[C@H]3[C@@H]4CC=C5C[C@@H](O[C@@H]6O[C@H](CO)[C@@H](O[C@@H]7O[C@@H](C)[C@H](O)[C@@H](O)[C@@H]7O)[C@H](O)[C@@H]6O[C@@H]6O[C@@H](C)[C@H](O)[C@@H](O)[C@@H]6O)CC[C@]5(C)[C@@H]4CC[C@]3(C)[C@@H]1[C@H]2C the Potency was 2.35 µM (active).
For COc1cc([C@@H]2c3cc4c(cc3[C@@H](O)C3COC(=O)C32)OCO4)cc(OC)c1O (stereo not given in full), the Potency was 0.0166 µM (active).
In the case of CC(C)[C@]12O[C@@H]1[C@@H]1O[C@]13[C@]1(O[C@H]1C[C@@H]1C4=C(CC[C@@]13C)C(=O)OC4)[C@H]2O, the viability is reported as -10.1% (inactive).
In the case of O=C1C=CC[C@@H]2[C@H]3CCCN4CCC[C@@H](CN12)[C@@H]34, the viability is reported as 117% (inactive).
For N#C[C@H](O[C@@H]1O[C@H](CO[C@@H]2O[C@H](CO)[C@H](O)[C@H](O)[C@H]2O)[C@H](O)[C@H](O)[C@H]1O)c1ccccc1, the Potency was 20.9 µM (active).
With O=c1[nH]c2ccc(Cl)cc2c(N[C@@H]2CN3CCC2CC3)c1-c1nc2ccccc2[nH]1 the Potency was 4.69 µM (active).
For CCCCCC[C@H]1C(=O)O[C@H](C)[C@H](NC(=O)c2cccc(NC=O)c2O)C(=O)O[C@@H](C)[C@@H]1OC(=O)CC(C)C, the Potency was 5.26 µM (active).
For Cc1ccccc1-n1c(Cn2cnc3c(N)ncnc32)nc2cccc(C)c2c1=O, the Potency was 0.526 µM (active).
In the case of C=CCON=C(C[C@H]1O[C@@H]2O[C@]3(C)CC[C@@H]4[C@H](C)CC[C@@H]([C@H]1C)[C@@]24OO3)[C@H]1O[C@@H]2O[C@]3(C)CC[C@H]4[C@H](C)CC[C@@H]([C@@H]1C)[C@@]24OO3, the Potency is reported as 0.264 µM (active).
For CC1=C(O)C(=O)C=C2C1=CC=C1[C@@]2(C)CC[C@@]2(C)[C@@H]3C[C@](C)(C(=O)O)CC[C@]3(C)CC[C@]12C, the Potency was 1.05 µM (active).
For CN(C)NC(=O)CCC(=O)O, the viability was 111% (inactive).
For CC1=NN=C(c2ccc(N)cc2)c2cc3c(cc2C1)OCO3, the viability was 125% (inactive).
In the case of CCOC(=O)Nc1ccc(NCc2ccc(F)cc2)cc1N, the viability is reported as 119% (inactive).
In the case of O=C(Oc1ccc([N+](=O)[O-])cc1)N1CCC(C(O)(c2ccc3c(c2)OCO3)c2ccc3c(c2)OCO3)CC1, the viability is reported as 123% (inactive).
In the case of Cc1nc(-c2ccc(-c3ccc(C(=O)N4CCc5cc6c(cc54)C4(CCN(C)CC4)CO6)cc3)c(C)c2)no1, the viability is reported as 124% (inactive).
For CN(C)[C@@H]1C(=O)C(C(N)=O)=C(O)[C@@]2(O)C(=O)C3=C(O)c4c(O)cccc4[C@@](C)(O)[C@H]3[C@H](O)[C@@H]12, the Potency was 14.8 µM (active).
With C[C@@H]1CC[C@H]2[C@@H](C)C(=O)O[C@@H]3O[C@@]4(C)CC[C@H]1[C@]32OO4 the viability was 103% (inactive).
In the case of CC[C@@]1(O)C(=O)OCc2c1cc1n(c2=O)Cc2cc3ccccc3nc2-1, the Potency is reported as 0.235 µM (active).
With COc1ccc2c(c1)[C@]13CCCCC1C(C2)N(C)CC3 (stereo not given in full) the viability was 120% (inactive).
In the case of O=C(Oc1ccc([N+](=O)[O-])cc1)N1CCN(Cc2cccc(Oc3ccccc3)c2)CC1, the viability is reported as 117% (inactive).
With COCC1(CO)C(=O)C2CCN1CC2 (stereo not given) the Potency was 6.62 µM (active).
For Cc1[nH]nc2ccc(-c3cncc(OC[C@@H](N)Cc4c[nH]c5ccccc45)c3)cc12, the Potency was 5.9 µM (active).
With C[C@@H]1O[C@@H](O[C@@H]2C=C3CC[C@@H]4[C@@H](CC[C@]5(C)[C@H](c6ccc(=O)oc6)CC[C@@]45O)[C@@]3(C)CC2)[C@H](O)[C@H](O)[C@H]1O the Potency was 0.0235 µM (active).
In the case of CN1[C@H]2CC(O)C[C@H]1[C@H]1O[C@H]12 (stereo not given in full), the Potency is reported as 23.5 µM (active).
In the case of COc1ccc(CC2NCCc3cc(OC)c(OC)cc32)cc1OC (stereo not given), the viability is reported as 129% (inactive).
For CC(=O)N(C)c1cccc(-c2ccnc3c(C(=O)c4cccs4)cnn23)c1, the viability was 119% (inactive).
With COC1=C[C@@H]2[C@@H]3Cc4ccc(OC)c(O)c4[C@]2(CCN3C)CC1=O the viability was 132% (inactive).
In the case of CCN(CC)C(=O)c1ccc(C2=CC3(CCNCC3)Oc3cccc(O)c32)cc1, the viability is reported as 112% (inactive).
For Cc1c(C(=O)c2cccc3ccccc23)c2cccc3c2n1[C@H](CN1CCOCC1)CO3, the Potency was 23.5 µM (active).
With C=C[C@@H]1CN2CCC1C[C@@H]2[C@@H](O)c1ccnc2ccccc12 (stereo not given in full) the Potency was 23.5 µM (active).
In the case of C[C@]12CC[C@H]3[C@@H](CCC4=CC(=O)CC[C@@]43C)[C@H]1CC[C@H]2O, the viability is reported as 133% (inactive).
With O=C(Nc1ccncc1)C(=O)c1cn(Cc2ccc(Cl)cc2)c2ccccc12 the Potency was 0.418 µM (active).
With C=C[C@@H]1CN2CCC1C[C@H]2[C@H](O)c1ccnc2ccccc12 (stereo not given in full) the Potency was 20.9 µM (active).
For c1ccc(CCCN2CCN(CCOC(c3ccccc3)c3ccccc3)CC2)cc1, the Potency was 20.9 µM (active).
With CCNC(=O)C[C@@H]1N=C(c2ccc(Cl)cc2)c2cc(OC)ccc2-n2c(C)nnc21 the Potency was 0.469 µM (active).
In the case of CC(C)(O)C=CC(=O)[C@](C)(O)[C@H]1[C@H](O)C[C@]2(C)[C@@H]3CC=C4[C@@H](C=C(O)C(=O)C4(C)C)[C@]3(C)C(=O)C[C@@]12C, the Potency is reported as 2.64 µM (active).
With CN[C@@H]1Cc2cccc3[nH]c(=O)n(c23)C1 the viability was 93.2% (inactive).
In the case of COc1cc2cc(c1Cl)N(C)C(=O)C[C@H](OC(=O)C(C)C)[C@]1(C)O[C@H]1[C@H](C)[C@@H]1C[C@@](O)(NC(=O)O1)[C@H](OC)C=CC=C(C)C2, the viability is reported as 50.1% (inactive).
With O=c1cccc2n1CC1CNC[C@H]2C1 the viability was 142% (inactive).
